The values below come from PubChem BioAssay (EPA / NIEHS).

Read-out in assay [1]: Thrombomodulin, THBD (gene 7056)
Put plainly: BSK_CASM3C_Thrombomodulin: BioMAP Diversity Plus: CASM3C Assay for Thrombomodulin Biomarker Activity (AID 2283051).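 Further: thrombomodulin protein level measured by ELISA 24 h after dosing.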 The settings on record: primary human coronary artery smooth muscle cells; actives raise or lower the signal.

Read-out in assay [2]: Tissue Factor, F3 (gene 2152)
Briefly: BSK_CASM3C_TissueFactor: BioMAP Diversity Plus: CASM3C Assay for Tissue Factor Biomarker Activity (AID 2283052).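 Further: cell surface tissue factor protein level read by ELISA.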 The settings on record: primary human coronary artery smooth muscle cells; actives raise or lower the signal.

Read-out in assay [3]: Interferon-gamma inducible Protein 10 (IP10), CXCL10 (gene 3627)
Put plainly: BSK_hDFCGF_IP10: BioMAP Diversity Plus: hDFCGF Assay for Interferon-gamma inducible Protein 10 (IP10) Biomarker Activity (AID 2283053). The settings on record: primary human foreskin fibroblasts; actives raise or lower the signal. An outline of the steps: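 Chemical-treated human skin fibroblasts (primary) were sampled at 24 h for IP-10 by ELISA. Both increases and decreases relative to DMSO were scored.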

Read-out in assay [4]: Urokinase-type plasminogen activator receptor (uPAR), PLAUR (gene 5329)
Put plainly: BSK_CASM3C_uPAR: BioMAP Diversity Plus: CASM3C Assay for Urokinase-type plasminogen activator receptor (uPAR) Biomarker Activity (AID 2283054).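 Further: cell-surface uPAR protein level quantified by ELISA.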 The settings on record: primary human coronary artery smooth muscle cells; actives raise or lower the signal.

Read-out in assay [5]: Vascular cell adhesion molecule 1 (VCAM1), VCAM1 (gene 7412)
Put plainly: BSK_CASM3C_VCAM1: BioMAP Diversity Plus: CASM3C Assay for Vascular cell adhesion molecule 1 (VCAM1) Biomarker Activity (AID 2283055).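 Further: VCAM-1 protein level quantified by ELISA on the cells.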 The settings on record: primary human coronary artery smooth muscle cells; actives raise or lower the signal.

Read-out in assay [6]: Collagen III, COL3A1 (gene 1281)
Briefly: BSK_hDFCGF_CollagenIII: BioMAP Diversity Plus: hDFCGF Assay for Collagen III Biomarker Activity (AID 2283056). Conditions: primary human foreskin fibroblasts; actives raise or lower the signal. Put shortly: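 Human foreskin primary fibroblasts were exposed to test chemicals for 24 h, after which collagen III was quantified by ELISA. Activity was fitted bidirectionally against DMSO as negative control and baseline.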

Read-out in assay [7]: Epidermal growth factor receptor (EGFR), EGFR (gene 1956)
Put plainly: BSK_hDFCGF_EGFR: BioMAP Diversity Plus: hDFCGF Assay for Epidermal growth factor receptor (EGFR) Biomarker Activity (AID 2283057). The settings on record: primary human foreskin fibroblasts; actives raise or lower the signal. An outline of the steps: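 Cell-based multiplexed assay in primary human foreskin fibroblasts. EGFR is read by ELISA 24 h after treatment and compared with DMSO controls.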

Read-out in assay [8]: Interleukin-8 (IL8), CXCL8 (gene 3576)
Briefly: BSK_hDFCGF_IL8: BioMAP Diversity Plus: hDFCGF Assay for Interleukin-8 (IL8) Biomarker Activity (AID 2283058). The settings on record: primary human foreskin fibroblasts; actives raise or lower the signal. An outline of the steps: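 hDFCGF human dermal fibroblasts; 24 h chemical exposure; IL-8 by ELISA; bidirectional curve fit vs DMSO baseline; gain or loss of signal scored.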

Assay [9] can be described thus: BSK_hDFCGF_Proliferation: Cell Proliferation Assessment in the BioMAP Diversity Plus: hDFCGF Assay (AID 2283059).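 Further: curves fitted for both rise and fall of signal versus DMSO baseline.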 The settings on record: primary human foreskin fibroblasts. Put shortly:
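This proliferation readout used SRB total-protein staining of human foreskin fibroblasts […], normalized to DMSO with bidirectional curve fitting.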

Read-out in assay [10]: Macrophage colony-stimulating factor (MCSF), CSF1 (gene 1435)
Briefly: BSK_hDFCGF_MCSF: BioMAP Diversity Plus: hDFCGF Assay for Macrophage colony-stimulating factor (MCSF) Biomarker Activity (AID 2283060). The settings on record: primary human foreskin fibroblasts; actives raise or lower the signal. Put shortly:
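Human foreskin primary fibroblasts were treated with test chemical for 24 h, and M-CSF was then measured by ELISA. Data were fitted bidirectionally against DMSO as the negative control and activity baseline.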

Assay [11] can be described thus: BSK_hDFCGF_SRB: Viability Assessment in the BioMAP Diversity Plus: hDFCGF Assay (AID 2283061).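 Further: cells exposed to compound for 24 h before the read.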 The settings on record: primary human foreskin fibroblasts. Put shortly: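 Human foreskin primary fibroblasts were treated with compound and assessed 24 h after dosing. Total protein was measured by sulforhodamine B staining (0.1% SRB after 10% TCA fixation, 560 nm read) as a cytotoxicity marker, with bidirectional fitting against DMSO baseline.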

Read-out in assay [12]: TIMP metallopeptidase inhibitor 1 (TIMP1), TIMP1 (gene 7076)
Put plainly: BSK_hDFCGF_TIMP1: BioMAP Diversity Plus: hDFCGF Assay for TIMP metallopeptidase inhibitor 1 (TIMP1) Biomarker Activity (AID 2283062). The settings on record: primary human foreskin fibroblasts; actives raise or lower the signal. An outline of the steps: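 Primary human foreskin fibroblasts in the hDFCGF system were dosed with compound for 24 h, then TIMP-1 was measured by ELISA. Activity was fitted bidirectionally relative to DMSO control; parallel SRB staining assessed cytotoxicity.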

Read-out in assay [13]: Monokine induced gamma interferon (MIG), CXCL9 (gene 4283)
Put plainly: BSK_hDFCGF_MIG: BioMAP Diversity Plus: hDFCGF Assay for Monokine induced gamma interferon (MIG) Biomarker Activity (AID 2283063). Conditions: primary human foreskin fibroblasts; actives raise or lower the signal. An outline of the steps:
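ELISA read-out of MIG from primary human dermal fibroblasts 24 h post-dosing. Gain or loss of signal fitted bidirectionally, DMSO as baseline.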

Read-out in assay [14]: Matrix Metallopeptidase 1 (MMP1), MMP1 (gene 4312)
Put plainly: BSK_hDFCGF_MMP1: BioMAP Diversity Plus: hDFCGF Assay for Matrix Metallopeptidase 1 (MMP1) Biomarker Activity (AID 2283064). The settings on record: primary human foreskin fibroblasts; actives raise or lower the signal. An outline of the steps:
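Human foreskin fibroblasts exposed to chemical for 24 h; MMP1 detected by ELISA, with DMSO as baseline for bidirectional fitting.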

Read-out in assay [15]: Vascular cell adhesion molecule 1 (VCAM1), VCAM1 (gene 7412)
Briefly: BSK_hDFCGF_VCAM1: BioMAP Diversity Plus: hDFCGF Assay for Vascular cell adhesion molecule 1 (VCAM1) Biomarker Activity (AID 2283065).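 On AC50: VCAM-1 protein level quantified by ELISA after 24 h chemical exposure.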 The settings on record: primary human foreskin fibroblasts; actives raise or lower the signal. Put shortly: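 Primary human foreskin fibroblasts (hDFCGF system) were dosed with chemical and VCAM-1 was measured by ELISA 24 h later. Bidirectional curve fitting used DMSO as negative control and activity baseline.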

Read-out in assay [16]: Plasminogen activator inhibitor-1 (PAI1), SERPINE1 (gene 5054)
Briefly: BSK_hDFCGF_PAI1: BioMAP Diversity Plus: hDFCGF Assay for Plasminogen activator inhibitor-1 (PAI1) Biomarker Activity (AID 2283066). Conditions: primary human foreskin fibroblasts; actives raise or lower the signal. An outline of the steps: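 Human skin fibroblast cultures receive chemical for 24 h before PAI-1 is measured by ELISA; signal changes are fitted bidirectionally against DMSO-treated wells.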

Read-out in assay [17]: Intercellular Adhesion Molecule 1 (ICAM1), ICAM1 (gene 3383)
Put plainly: BSK_KF3CT_ICAM1: BioMAP Diversity Plus: KF3CT Assay for Intercellular Adhesion Molecule 1 (ICAM1) Biomarker Activity (AID 2283067). Conditions: primary human keratinocytes with fibroblasts; actives raise or lower the signal. An outline of the steps: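 Human keratinocyte plus foreskin fibroblast primary co-culture was exposed to chemical for 24 h. ICAM-1 was then quantified by ELISA, and the data were fit bidirectionally against DMSO as the negative control and baseline.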

Read-out in assay [18]: Interferon-gamma inducible Protein 10 (IP10), CXCL10 (gene 3627)
Briefly: BSK_KF3CT_IP10: BioMAP Diversity Plus: KF3CT Assay for Interferon-gamma inducible Protein 10 (IP10) Biomarker Activity (AID 2283068). Conditions: primary human keratinocytes with fibroblasts; actives raise or lower the signal. An outline of the steps:
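Signal is secreted/surface IP-10 by ELISA in a human primary skin co-culture of keratinocytes and foreskin fibroblasts, taken 24 h post-dosing; DMSO served as negative control.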

Assay [19] can be described thus: BSK_KF3CT_SRB: Viability Assessment in the BioMAP Diversity Plus: KF3CT Assay (AID 2283069).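 Further: fitted for both signal gain and loss against DMSO baseline.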 The settings on record: primary human keratinocytes with fibroblasts. Put shortly: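 Overt cytotoxicity is assessed as total protein by sulforhodamine B staining in parallel human skin co-cultures at 24 h after dosing. DMSO serves as negative control and baseline.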
Read-out in assay [20]: Interleukin-1 alpha (IL1a), IL1A (gene 3552)
Put plainly: BSK_KF3CT_IL1a: BioMAP Diversity Plus: KF3CT Assay for Interleukin-1 alpha (IL1a) Biomarker Activity (AID 2283070). Conditions: primary human keratinocytes with fibroblasts; actives raise or lower the signal. An outline of the steps:
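Readout is IL-1a level by ELISA, compared bidirectionally with DMSO as baseline. Cells: human keratinocytes co-cultured with foreskin fibroblasts, harvested 24 h post-dose.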

SMILES strings stand for the structures. Values joined by “and” are separate entries in the source; they are usually repeats but may differ in a detail not shown here. Equal values may be shown once. More than one record can exist for a structure, and the calls need not agree. Active and inactive are the calls of the source. How the source made its calls: active means hit-call score of the fitted dose curve at least 0.9, where 1 is the maximum; inactive means score below 0.9.

As a reminder, the AC50 is the concentration at which the activity in the assay is half-maximal.

For `COCN(COC)c1nc(N(COC)COC)nc(N(COC)COC)n1`, the result in assay [1], in assay [2], in assay [3], in assay [4], in assay [5] and in assay [6] was inactive. For the same compound, the result in assay [7], in assay [8], in assay [9], in [10], in assay [11] and in assay [12] was inactive. Moreover, the outcome in assay [13], in assay [14], in assay [15], in [16], in assay [17] and in assay [18] was inactive. Moreover, the outcome in assay [19] and in [20] was inactive.
`O=C(CCCN1CCC(O)(c2ccc(Cl)cc2)CC1)c1ccc(F)cc1`: the result in [1], in [2], in assay [3], in assay [4], in [5] and in assay [6] was inactive. In addition, the result in assay [8], in [10], in assay [11], in [12], in assay [13] and in assay [14] was inactive. For the same compound, the result in [15], in [16], in assay [17], in assay [18], in assay [19] and in [20] was inactive. Also, in [9], the half-maximal activity concentration (AC50) is 4.55 µM (active).
Regarding `OCC(F)(F)C(F)(F)C(F)(F)C(F)(F)C(F)(F)C(F)(F)C(F)(F)C(F)(F)C(F)(F)C(F)(F)C(F)(F)F`, the outcome in assay [1], in assay [2], in [3], in assay [4], in assay [5] and in [7] was inactive. In addition, the outcome in [8], in [9], in assay [10], in assay [11], in assay [12] and in [13] was inactive. For the same compound, the outcome in assay [14], in assay [15], in assay [16], in assay [17], in assay [18] and in assay [19] was inactive. Also, in assay [20], the result was inactive. In addition, the AC50 was 58 nM (active) and 74.1 nM (active) in assay [6]; 0.189 µM (active) in assay [15].
As to `CN(CCO)S(=O)(=O)C(F)(F)C(F)(F)C(F)(F)C(F)(F)C(F)(F)C(F)(F)C(F)(F)C(F)(F)F`, the outcome in assay [1], in assay [2], in assay [3], in [4], in assay [5] and in assay [6] was inactive. The result in assay [8], in [9], in [10], in assay [11], in assay [12] and in assay [13] was inactive. Besides, the result in [14], in assay [15], in [16], in [17], in assay [18] and in [19] was inactive. Also, the outcome in assay [20] was inactive. Besides, the AC50 in assay [10] was 0.0414 µM (active).
In the case of `CN(Cc1cnc2nc(N)nc(N)c2n1)c1ccc(C(=O)N[C@@H](CCC(=O)O)C(=O)O)cc1`, the outcome in assay [1], in [2], in assay [3], in assay [4], in [5] and in assay [6] was inactive. Besides, the outcome in assay [8], in assay [9], in assay [10], in assay [11], in assay [12] and in assay [13] was inactive. In addition, the outcome in assay [14], in [15], in assay [16], in [17], in assay [18] and in assay [19] was inactive. The outcome in assay [20] was inactive. Moreover, the AC50 in assay [10] was 2.65 µM (active).
With `Oc1cc2ccccc2cc1O`, the outcome in [1], in assay [2], in assay [3], in assay [4], in [5] and in assay [7] was inactive. Also, the result in [8], in [10], in [11], in [12], in assay [13] and in assay [14] was inactive. The outcome in assay [15], in [16], in [17], in assay [18], in assay [19] and in assay [20] was inactive. Also, the concentration at half-maximal activity (AC50) was 20 µM (active) in assay [6] and 29.7 µM (active) in assay [9].
